Hit rate of the full screen: of about 5,500 compounds, about 2,000 (36%) were called active. Another 18% or so got no clear call; they are omitted. Rule as the data show it: active = normalized growth mostly below about 0.91 (no sharp cut-off); inconclusive = no clear call, values can overlap the other calls; inactive = mostly above about 0.92. This is one part of the list.
Assay: chemical genetic growth profiling, strain panel (AID 1159580);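 also: tested at 20 µM; growth read once vehicle control cultures reached saturation at 30 °C; 1 = growth at the plate median or of vehicle wells; lower values mean less growth of the strain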
Settings: S. cerevisiae deletion strains, growth OD

Measured: normalized growth

CC(=O)NCCCCCC(=O)O
inactive: locus YAL013W, strain DEP1, hits give low values 1.01 | locus YAL021C, strain ccr4, hits give low values 1.01 | locus YAL026C, strain drs2, hits give low values 0.978 | locus YAL030W, strain snc1, hits give low values 0.99 | locus YBL061C, strain skt5, hits give low values 0.99 | locus YBR009C, strain hhf1, hits give low values 0.979 | locus YBR021W, strain FUR4, hits give low values 1.02 | locus YBR023C, strain chs3, hits give low values 0.984 | locus YBR171W, strain sec66, hits give low values 0.999 | locus YBR229C, strain ROT2, hits give low values 1.01 | locus YBR231C, strain swc5, hits give low values 0.998 | locus YBR279W, strain paf1, hits give low values 0.998 | locus YCL011C, strain gbp2, hits give low values 0.968 | locus YCL016C, strain dcc1, hits give low values 1 | locus YCL029C, strain bik1, hits give low values 0.988 | locus YCL061C, strain MRC1, hits give low values 1 | locus YCL069W, strain vba3, hits give low values 0.979 | locus YCR088W, strain abp1, hits give low values 0.99 | locus YDL005C, strain med2, hits give low values 0.984 | locus YDL035C, strain GPR1, hits give low values 1.02 | locus YDL040C, strain nat1, hits give low values 0.995 | locus YDL074C, strain BRE1, hits give low values 1.04 | locus YDL101C, strain DUN1, hits give low values 1.02 | locus YDL134C, strain PPH21, hits give low values 1 | locus YDL185W, strain tfp1, hits give low values 0.985 | locus YDL192W, strain arf1, hits give low values 0.988 | locus YDR001C, strain nth1, hits give low values 0.987 | locus YDR069C, strain doa4, hits give low values 0.993 | locus YDR101C, strain arx1, hits give low values 0.986 | locus YDR137W, strain rgp1, hits give low values 1.01 | locus YDR159W, strain sac3, hits give low values 0.976 | locus YDR162C, strain NBP2, hits give low values 1.01 | locus YDR195W, strain ref2 0.982 | locus YDR297W, strain sur2, hits give low values 0.993 | locus YDR318W, strain mcm21, hits give low values 0.992 | locus YDR334W, strain swr1, hits give low values 0.979 | locus YDR335W, strain msn5, hits give low values 1 | locus YDR388W, hits give low values 0.97 | locus YDR392W, strain spt3, hits give low values 0.891 | locus YDR502C, strain sam2, hits give low values 0.98 | locus YEL003W, strain gim4, hits give low values 0.969 | locus YEL037C, strain rad23, hits give low values 0.972 | locus YEL061C, strain CIN8 (second series), hits give low values 0.977 | locus YEL061C, strain CIN8, hits give low values 1.01 | locus YER015W, strain faa2, hits give low values 1 | locus YER016W, strain bim1, hits give low values 0.997 | locus YER110C, hits give low values 0.986 | locus YER111C, strain swi4, hits give low values 0.967 | locus YER155C, strain BEM2 (second series), hits give low values 1.01 | locus YER155C, strain BEM2, hits give low values 1.01 | locus YER167W, strain BCK2, hits give low values 1 | locus YFR010W, strain ubp6, hits give low values 0.983 | locus YGL078C, strain dbp3, hits give low values 0.974 | locus YGL086W, strain mad1, hits give low values 1 | locus YGL167C, strain pmr1, hits give low values 0.969 | locus YGL173C, strain kem1, hits give low values 0.99 | locus YGL227W, strain vid30, hits give low values 0.97 | locus YGL240W, strain doc1, hits give low values 0.993 | locus YGL248W, strain PDE1, hits give low values 1.03 | locus YGL253W, strain hxk2, hits give low values 0.991 | locus YGR135W, strain pre9, hits give low values 0.979 | locus YGR229C, strain SMI1, hits give low values 1.01 | locus YGR252W, strain gcn5, hits give low values 0.954 | locus YHR013C, strain ard1, hits give low values 0.946 | locus YHR027C, strain rpn1, hits give low values 1.01 | locus YHR030C, strain SLT2, hits give low values 1.01 | locus YHR079C, strain IRE1 (second series), hits give low values 0.992 | locus YHR094C, strain hxt1, hits give low values 0.984 | locus YHR129C, strain ARP1, hits give low values 1.01 | locus YHR142W, strain chs7, hits give low values 1.02 | locus YHR200W, strain rpn10, hits give low values 0.994 | locus YIL066C, strain RNR3, hits give low values 1.03 | locus YIL073C, strain SPO22, hits give low values 0.979 | locus YIL125W, strain kgd1, hits give low values 0.981 | locus YIR030C, strain dcg1, hits give low values 0.998 | locus YJL092W, strain hpr5, hits give low values 0.99 | locus YJL095W, strain BCK1 (second series), hits give low values 1.01 | locus YJL095W, strain BCK1, hits give low values 1.03 | locus YJL115W, strain asf1, hits give low values 0.98 | locus YJL129C, strain trk1, hits give low values 1 | locus YJL134W, strain LCB3, hits give low values 1.01 | locus YJL154C, strain vps35, hits give low values 0.978 | locus YJL164C, strain tpk1, hits give low values 1.02 | locus YJL166W, strain qcr8, hits give low values 1.01 | locus YJL168C, strain set2, hits give low values 0.986 | locus YJL187C, strain SWE1 (second series), hits give low values 1.03

From PubChem BioAssay AID1159580 (chemical genetic matrix, 2015)
